Laboratory results: paper PMC5540273 (PLoS ONE, 2017)

Legend:
Conditions in all cases: concentration: 1 μM, replicates: in singlicate; n = 1
[1] = system: T1, PKAC-beta
T1 construct: gene PRKACB

[2] = system: PKMYT1
[3] = system: PKN1
[4] = system: PKN2
[5] = system: PLK1
[6] = system: PLK2
[7] = system: PLK3
[8] = system: PLK4
[9] = system: PRKCD
[10] = system: PRKCE
[11] = system: PRKCH
[12] = system: PRKCI
[13] = system: PRKCQ
[14] = system: PRKD1
[15] = system: PRKD2
[16] = system: PRKD3
[17] = system: PRKG1
[18] = system: PRKG2
[19] = system: T2, PRKR
T2 construct: gene EIF2AK2

[20] = system: PRKX
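Note: KINOMEscan kinase panel screen.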

Compound | %Inh [1] | %Inh [2] | %Inh [3] | %Inh [4] | %Inh [5] | %Inh [6] | %Inh [7] | %Inh [8] | %Inh [9] | %Inh [10] | %Inh [11] | %Inh [12] | %Inh [13] | %Inh [14] | %Inh [15] | %Inh [16] | %Inh [17] | %Inh [18] | %Inh [19] | %Inh [20]
Cc1nccc(-c2c(-c3ccc(F)cc3)ncn2CCCN2CCOCC2)n1.Cl [SB-282975] | 0% | 0% | 19% | 1% | 44% | 21% | 5% | 3% | 31% | 11% | 0% | 21% | 14% | 25% | 2% | 7% | 10% | 26% | 0% | 0%
CNC(=O)c1ccc(C)c(-n2c(C)cc(OCc3ccc(F)cc3F)c(Br)c2=O)c1 | 74% | 0% | 0% | 19% | 0% | 0% | 0% | 0% | 7% | 35% | 0% | 99.7% | 7% | 0% | 1% | 0% | 78% | 95.6% | 0% | 0%
Nc1cccc(-c2ccc3c(N)n[nH]c3c2)n1 [GSK2192730] | 0% | 0% | 37% | 0% | 0% | 0% | 0% | 8% | 0% | 0% | 0% | 8% | 10% | 0% | 0% | 8% | 0% | 0% | 10% | 23%
O=C(Nc1n[nH]c2nc(-c3cccs3)c(Br)cc12)C1CCCC1 [SB-743341] | 0% | 0% | 0% | 5% | 0% | 21% | 26% | 25% | 29% | 0% | 21% | 21% | 32% | 7% | 0% | 23% | 4% | 0% | 0% | 0%
Cc1c(Cn2c3ccccc3n3c(=O)cc(N4CCOCC4)nc23)cccc1C(F)(F)F [GSK2306394] | 0% | 0% | 100% | 0% | 0% | 0% | 0% | 0% | 0% | 0% | 22% | 9% | 10% | 0% | 10% | 27% | 28% | 0% | 25% | 30%
Cc1ccc(NC(=O)Nc2ccc(Cl)cc2)cc1-c1ccc(C(=O)Nc2ccncc2)cc1 [GSK1398472] | 0% | 5% | 0% | 0% | 0% | 0% | 0% | 0% | 0% | 21% | 27% | 27% | 10% | 0% | 0% | 35% | 8% | 0% | 1% | 24%
Cc1ccccc1-c1cc(-c2c[nH]nc2-c2ccccn2)ccn1 [GW680061] | 0% | 0% | 0% | 0% | 0% | 0% | 0% | 0% | 0% | 10% | 2% | 8% | 2% | 0% | 0% | 100% | 0% | 0% | 0% | 5%
CS(=O)(=O)Cc1ccc(Nc2nccc(-c3c(-c4cccc(NC(=O)C5CCCCC5)c4)nn4ncccc34)n2)cc1 [GSK350559] | 0% | 3% | 10% | 0% | 15% | 3% | 13% | 6% | 0% | 0% | 3% | 23% | 25% | 0% | 0% | 18% | 0% | 3% | 0% | 5%
CCCCc1nn2ncccc2c1-c1ccnc(NC2CC2)n1 [GW684374] | 0% | 0% | 18% | 0% | 0% | 0% | 0% | 0% | 0% | 1% | 0% | 8% | 0% | 0% | 0% | 16% | 0% | 0% | 10% | 4%
Cl.Cl.Cl.N#Cc1ccc(CCNc2nccc(-c3cccc(CN4CCNCC4)c3)n2)cc1 [GSK2137462] | 5% | 18% | 0% | 2% | 5% | 5% | 0% | 6% | 18% | 76% | 25% | 21% | 5% | 1% | 13% | 0% | 0% | 4% | 0% | 4%
